Screens: PubChem, National Center for Advancing Translational Sciences (NCATS)
Rows were chosen to be rich in hits. Some 9.9% of all compounds tested hit in one or more screens of this group.
Tau fluor cs: counter-screen for tau fibril formation inhibitors. 280,000 tested, 0.93% active. tau K18 P301L Alexa594 fluorescence, heparin fibrillization. Potency, µM (titrated, usually from 57.7 µM), for inactives: top-dose activity change, negative = decrease; active = well fitted curve in the direction sought with a large enough effect; inconclusive = small, poorly fitted or top-dose-only effect, or another doubt; inactive = no such curve, though single readings can be large; an effect the other way counts as inactive or inconclusive; note: nearly all actives have a fitted effect of over 55% in size
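Human tau K18 P301L (15 uM unlabeled, 0.24 uM Alexa 594-labeled) in 100 mM sodium acetate pH 7 with 20 uM heparin, 6 hr at 37 C. ThT 30 uM added, 1 hr ambient; Alexa 594 FP and total fluorescence read at 555/632 nm.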
KDM4E inh: JMJD2E (human) inhibition; JMJD2E catalytic domain, FDH-coupled NADH fluorescence (FDH is formaldehyde dehydrogenase); Potency, µM (top dose mostly 57.1 µM), for inactives: at the highest dose activity change, negative = inhibition, hits mostly inhibitors; 230,000 tested, 1.6% active; AID 2147;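 note: 0% = wells with enzyme and -100% = buffer wells without enzyme; nearly all actives have a fitted effect of over 50% in size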
Target sequence (B2RXH2 1-337 limits assumed): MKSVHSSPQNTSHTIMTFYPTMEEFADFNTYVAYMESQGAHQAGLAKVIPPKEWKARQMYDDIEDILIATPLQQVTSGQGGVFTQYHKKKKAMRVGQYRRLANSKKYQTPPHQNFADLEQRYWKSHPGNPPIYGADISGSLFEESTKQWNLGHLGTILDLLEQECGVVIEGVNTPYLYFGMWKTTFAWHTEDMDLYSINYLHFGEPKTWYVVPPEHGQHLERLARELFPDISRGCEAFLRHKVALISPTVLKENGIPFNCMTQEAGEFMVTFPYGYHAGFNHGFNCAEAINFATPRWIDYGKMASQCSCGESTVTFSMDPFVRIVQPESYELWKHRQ
HPGD block: inhibitors of human 15-hydroxyprostaglandin dehydrogenase (HPGD); Potency, µM, for the others: at the highest dose activity change, negative = inhibition, most hits filed as inhibitors; AID 894; purified HPGD, NADH fluorescence kinetic, PGE2 substrate; 150,000 tested, 4.3% active
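20 nM HPGD preincubated 15 min at room temperature with compound in 50 mM Tris-HCl pH 8, 0.01% Tween 20. Started with 1 mM NAD+ and 30 uM prostaglandin E2; NADH fluorescence (360/450 nm) read 5 times over 30-s intervals, last minus first.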
Tau fibril FP: inhibitors of human tau fibril formation; P10636; K18 P301L tau heparin fibrillization, Alexa594 FP, 6 h; Potency, µM (titrated, usually from 57.7 µM), for the others: top-dose activity, negative = inhibition, most hits filed as inhibitors; 280,000 tested, 0.39% active; AID 1468; active = well fitted curve in the direction sought with a large enough effect; inconclusive = small, poorly fitted or top-dose-only effect, or another doubt; inactive = no such curve, though single readings can be large; an effect the other way counts as inactive or inconclusive; note: nearly all actives have a fitted effect of over 55% in size
Target sequence (P10636 561-689 P618L limits assumed): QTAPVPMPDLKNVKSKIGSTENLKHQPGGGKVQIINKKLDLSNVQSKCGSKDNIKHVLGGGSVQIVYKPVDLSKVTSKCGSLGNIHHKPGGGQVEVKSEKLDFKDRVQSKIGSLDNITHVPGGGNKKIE
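Quantitative HTS format: compounds meet 15 uM recombinant K18 P301L tau and Alexa 594-tau tracer in 100 mM sodium acetate pH 7; 20 uM heparin triggers fibrillization at 37 C over 6 hr; FP gives the signal.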
Tau fibril ThT: tau fibrillization inhibition (ThT binding) | P10636 | 270,000 tested, 2.1% active | Potency, µM (series often up to 57.4 µM), without a hit: at the highest dose activity, negative = inhibition, actives largely listed as inhibitors | recombinant tau K18 P301L, heparin-induced fibrillization, ThT fluorescence; active = well fitted curve in the direction sought with a large enough effect; inconclusive = small, poorly fitted or top-dose-only effect, or another doubt; inactive = no such curve, though single readings can be large; an effect the other way counts as inactive or inconclusive; note: nearly all actives have a fitted effect of over 55% in size
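Using a mix of unlabeled (15 uM) and Alexa 594-labeled (0.24 uM) tau K18 P301L, heparin-triggered fibrillization over 6 hr at 37 C was scored by ThT fluorescence.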
ALDH1A1 block: inhibitors of human aldehyde dehydrogenase 1A1; P00352; Purified ALDH1A1, NADH fluorescence, propionaldehyde substrate; Potency, µM (top dose mostly 75.3 µM), inactives show at the highest dose activity, negative = inhibition, usual class: inhibitors; 220,000 tested, 7.3% active; AID 1030;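 note: plate controls were no enzyme wells and a reference inhibitor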
Starred values were filed as active, the others as inactive; ? = inconclusive; . = no result shown; [ ] = dose if it differs, or a comment. Unless noted, calls come from the whole dose curve; as a rule, active = well fitted inhibition curve with a large enough effect (not every such curve was filed as active); inconclusive = small, poorly fitted or top-dose-only effect, or another doubt; inactive = no such curve, though single readings can be large or run the other way. Unless noted, % is set by controls: 0 for no effect and ±100 for the full control effect; potency is the fitted concentration of half-maximal effect.

SMILES | Tau fluor cs | KDM4E inh | HPGD block | Tau fibril FP | Tau fibril ThT | ALDH1A1 block
Cn1c(=O)oc2cc(S(=O)(=O)NC(CC(=O)O)c3cccc(Br)c3)ccc21 (stereo not given) | -1% | . | . | -2% | -3% | .
CC(=O)N[C@@H]1C(O)OC(CO)C(O)C1O (stereo not given in full) | 0% | 10% | -13% | 4% | 4% | 5%
COc1ccc(N2C(=O)NC(NC(=O)c3ccncc3)(C(F)(F)F)C2=O)cc1 (stereo not given) | 4% | 2% | -3% | 4% | 1% | 8%
Cc1ccc(C)c(NC(=O)C2=CCN(S(=O)(=O)c3ccc(F)cc3)CC2)c1 | -7% | -1% | -3% | -8% | 1% | 12%
CCCCCn1c(SC(C)C(C)=O)nc2c1c(=O)[nH]c(=O)n2C (stereo not given) | -5% | 6% | -8% | 1% | -4% | ?
COc1ccc(Nc2cc(C(=O)NCCCN3CCOCC3)c3ccccc3n2)c(OC)c1 | -25% | 6% | -6% | 9% | ? | 12%
COc1ccc(-c2cc(C)no2)cc1S(=O)(=O)N1CCc2ccccc21 | 28µM*[fluorescent] | . | . | 15% | ? | .
CCCCCCCCC/C=C/CC1CC(=O)OC1=O (stereo not given) | . | . | -16% | . | . | 28µM*
COc1ccccc1NC(=O)c1cc2c(-c3ccccc3)nn(-c3ccccc3)c2s1 | -24% | . | . | ? | -4% | .
O=C(O)C(=O)/C(=C\c1ccc([N+](=O)[O-])cc1)c1ccc2ccccc2n1 | -24% | -21% | . | 2% | 16µM* | 11µM*
COc1ccc(C2C(=O)N(C3CCC(C)CC3)CC(=O)N2CCC2=CCCCC2)cc1OC (stereo not given) | -17% | . | . | -5% | -14% | .
CCCCOC(=O)CNc1n[nH]c(=S)[nH]c1=O | -1% | 4% | 25µM* | 6% | -5% | ?
COc1ccc(-c2cc(-c3cc(C)ccc3O)[nH]n2)cc1 | 16µM*[quencher] | -2% | . | ? | ? | 1%
O=C(CSc1ncc(-c2ccccc2)[nH]1)Nc1cccc(Br)c1 | 16µM*[quencher] | . | . | ? | ? | .
Cc1ccnc(SCC(=O)c2ccc(Br)cc2)c1C#N | -22% | -5% | 28µM* | -6% | -6% | ?
COc1ccc2nc(SCC(=O)Nc3ccccc3C)[nH]c2c1 | -14% | -1% | -20% | 6% | -15% | ?
O=c1c(CN2CCN(c3ccccn3)CC2)coc2ccccc12 | 6% | 2% | -2% | 0% | 10% | 25µM*
NC(=O)COC(=O)c1ccc2c(c1)S(=O)(=O)N=C1CCCCCN12 | 8% | 11% | -7% | -1% | 5% | 8.9µM*
C/C(=N\NC(=O)c1cccc(N/N=C(\C)c2ccc([N+](=O)[O-])cc2)c1)c1ccc([N+](=O)[O-])cc1 | ? | 4% | . | 7% | 0.5µM* | .
S=c1nc(-c2cc(Cl)ccc2Cl)[nH][nH]1 | -2% | -18% | . | 3% | -5% | 6.3µM*
NS(=O)(=O)c1ccc(Nc2nc(-c3ccc(O)cc3O)cs2)cc1 | 14µM*[quencher] | ? | ? | 9% | 6.3µM* | -4%
C[C@@H](NC(=O)C1(N)CCCC1)C(=O)O | . | . | -5% | . | . | 16%[13.5 µM]
N#Cc1cc(-c2ccccc2)nn1-c1ccccc1 | ? | ? | 13µM* | ? | ? | 22µM*
CCCCN1C(=O)C(O)(CC(=O)c2ccc(CC)cc2)c2cc(Br)ccc21 (stereo not given) | -24% | . | . | -3% | ? | .
Nc1nc(N)nc(CC(=O)O)n1 | . | . | -13% | . | . | 0%[13.5 µM]
SMILES | Tau fluor cs | KDM4E inh | HPGD block | Tau fibril FP | Tau fibril ThT | ALDH1A1 block
O=C(/C=C/c1ccco1)Nc1ccc(N2CCCC2)cc1 | -21% | 0% | -5% | 9% | 2.2µM* | -6%
O=C(c1ccc(CNc2c(N3CCOCC3)c(=O)c2=O)cc1)N1CC=C(c2ccccc2)CC1 | 1% | -7% | 25µM* | -10% | -7% | -6%
CC(C)(C)c1ccc(O)c(N=Cc2cc(Br)ccc2O)c1 | ? | 28µM* | . | -5% | ? | ?
CCOC(=O)C1CCN(c2c(NCc3ccc(C(=O)Nc4ccc(C)cc4)cc3)c(=O)c2=O)CC1 | -9% | -1% | . | -11% | 1% | .
COc1ccc(NCc2c(O)ccc3ccccc23)cc1 | . | . | -8% | . | . | 1.6µM*
Cc1ccc(Nc2nc(-c3sc(NC(=O)c4ccco4)nc3C)cs2)cc1 | ? | 6% | -24% | 12% | 4µM* | ?
CCCc1nc2c(sc3nc4c(cc32)COC(C)(C)C4)c(=O)o1 | -11% | -8% | . | -5% | -12% | ?
CCOC(=O)c1sc(=S)sc1SCc1cccc(C(F)(F)F)c1 | -23% | -4% | 28µM* | -13% | ? | ?
O=C(CCSc1ccc(Cl)cc1)N1CCCCCC1 | -5% | -1% | 10µM* | 1% | -5% | -7%
Cc1cccc(-n2c(C)cc(C(=S)N3CCOCC3)c2C)c1C | -7% | 6% | . | -6%[2.34 µM] | -5% | ?
CCc1ccc(C(=O)COC(=O)CCc2nc3ccccc3c(=O)[nH]2)cc1 | -6% | ? | -10% | -3% | ? | -11%
Cc1ccc(S(=O)(=O)CC(=O)c2cc(C)c(O)c(C)c2)cc1 | ? | -18% | . | -7% | 0% | 1.8µM*
CC1CCN(C(=O)c2ccc3c(c2)OCCO3)CC1 | 6% | 1% | 0.4µM* | 8% | 0% | -4%
CCc1ccccc1NC(=O)Cn1ccn(-c2cc(C)cc(C)c2)c(=O)c1=O | -7% | . | . | -4% | ? | .
CC(=O)c1sc(NC(=O)c2c(-c3ccccc3)c(-c3ccccc3)nn(C)c2=O)nc1C | -6% | . | . | 4% | 0% | .
CC(=O)c1c(NCc2ccccc2)nc(=O)n(-c2ccccc2)c1C | 2% | -4% | -21% | 4% | -2% | 14µM*
C=CCn1c(SCC(=O)c2cccs2)nnc1-c1cccc(OC)c1 | -2% | 1% | 20µM* | -1% | -7% | ?
CCC(=O)N1c2ccccc2CC1C(=O)NCc1cccc(C)c1 (stereo not given) | -3% | . | . | 2% | -2% | .
CC(c1ccc(F)cc1)n1cc(C(=O)NCCN(C)C)nn1 (stereo not given) | -5% | 6% | . | -2% | -5% | 4%
Cc1ccc(N2C(=N)/C(=C3/Nc4ccccc4S3)C(c3ccccc3)C2=O)cc1 (stereo not given) | -3% | 4% | . | 7% | 0% | 9.5µM*
CN(C)c1ccc(-c2nc3ccccn3c2Nc2ccc3c(c2)OCCO3)cc1 | ? | . | . | 12% | ? | .
NNC(=O)[C@@H](O)[C@H](O)C(=O)NN | . | . | 0% | . | . | 1%[13.5 µM]
